The text below walks through data of PubChem BioAssay (EPA / NIEHS).

Structures are written as SMILES. Several values for one entry are separate records, joined by “and”; a condition that tells them apart may be missing. Equal values may be shown once. Some structures have more than one record in an assay (separate samples or runs), and their calls can disagree. Activity calls are given as the source filed them. The calls were made as follows: active = hit-call score of the fitted dose curve at least 0.9, where 1 is the maximum; inactive = score below 0.9.

Read-out in assay [1]: Vascular endothelial growth factor receptor 2 (Homo sapiens) (UniProt P35968)
The assay can be described thus: BSK_4H_VEGFRII: BioMAP Diversity Plus: 4H Assay for Vascular endothelial growth factor receptor 2 (VEGFR2) Biomarker Activity (AID 2283031).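 As to AC50: cell-surface VEGFR2 protein level quantified by ELISA.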 To be noted: primary human endothelial cells (HUVEC); actives raise or lower the signal. The procedure, abridged:
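In this multiplexed HUVEC system, biomarker ELISA was performed after 24 h chemical exposure. Parallel SRB staining (TCA fixation, 560 nm) tracked cytotoxicity; DMSO served as baseline.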

Read-out in assay [2]: Human Leukocyte Antigen - DR isotype (HLADR), HLA-DRA (gene 3122)
Kind of assay: BSK_BE3C_HLADR: BioMAP Diversity Plus: BE3C Assay for Human Leukocyte Antigen - DR isotype (HLADR) Biomarker Activity (AID 2283032). To be noted: primary human bronchial epithelial cells; actives raise or lower the signal. In outline: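 Chemicals are dosed onto BE3C bronchial epithelial cultures of human origin and left 24 h. HLA-DR is then measured by ELISA, and the endpoint is fitted in both directions using DMSO as the activity baseline.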

Read-out in assay [3]: Vascular cell adhesion molecule 1 (VCAM1), VCAM1 (gene 7412)
Kind of assay: BSK_4H_VCAM1: BioMAP Diversity Plus: 4H Assay for Vascular cell adhesion molecule 1 (VCAM1) Biomarker Activity (AID 2283033).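 As to outcome: cell-surface VCAM-1 protein measured by ELISA.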 The note with it: primary human endothelial cells (HUVEC); actives raise or lower the signal. In outline:
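Chemicals are added to primary human umbilical vein endothelial cells. After 24 h, VCAM-1 levels are measured by ELISA. Values come from bidirectional fitting referenced to DMSO.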

Read-out in assay [4]: Interferon-gamma inducible Protein 10 (IP10), CXCL10 (gene 3627)
The assay can be described thus: BSK_BE3C_IP10: BioMAP Diversity Plus: BE3C Assay for Interferon-gamma inducible Protein 10 (IP10) Biomarker Activity (AID 2283034). The note with it: primary human bronchial epithelial cells; actives raise or lower the signal. The procedure, abridged:
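IP-10 quantified by ELISA serves as the endpoint. Cells: primary human bronchial epithelium, read 24 h after compound addition. Activity is derived by bidirectional fitting with DMSO as negative control.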

Read-out in assay [5]: Monokine induced gamma interferon (MIG), CXCL9 (gene 4283)
Kind of assay: BSK_BE3C_MIG: BioMAP Diversity Plus: BE3C Assay for Monokine induced gamma interferon (MIG) Biomarker Activity (AID 2283035).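 As to outcome: MIG protein measured by ELISA in BE3C cultures after 24 h of dosing.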 To be noted: primary human bronchial epithelial cells; actives raise or lower the signal. In outline:
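ELISA quantified MIG after 24 h exposure of primary bronchial epithelial cultures, analysed in both directions relative to DMSO. Cytotoxicity tracked in parallel cultures by sulforhodamine B staining.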

Read-out in assay [6]: Transforming growth factor beta 1 (TGFb1), TGFB1 (gene 7040)
The assay can be described thus: BSK_BE3C_TGFb1: BioMAP Diversity Plus: BE3C Assay for Transforming growth factor beta 1 (TGFb1) Biomarker Activity (AID 2283036;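 as to outcome: TGF-b1 protein level measured by ELISA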). The note with it: primary human bronchial epithelial cells; actives raise or lower the signal. The procedure, abridged:
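Bronchial epithelial primary cells are treated with test chemical, then TGF-b1 is quantified by ELISA after 24 hours. Values derive from bidirectional fitting against DMSO, with cytotoxicity checked by SRB staining in parallel cultures.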

Read-out in assay [7]: Plasminogen activator inhibitor-1 (PAI1), SERPINE1 (gene 5054)
The assay can be described thus: BSK_BE3C_PAI1: BioMAP Diversity Plus: BE3C Assay for Plasminogen activator inhibitor-1 (PAI1) Biomarker Activity (AID 2283037). To be noted: primary human bronchial epithelial cells; actives raise or lower the signal. The procedure, abridged:
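Values derive from bidirectional fitting against DMSO baseline of PAI-1 levels, measured by ELISA in human bronchial epithelial cells 24 h after compound addition.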

Read-out in assay [8]: urokinase plasminogen activator (uPA), PLAU (gene 5328)
Kind of assay: BSK_BE3C_uPA: BioMAP Diversity Plus: BE3C Assay for urokinase plasminogen activator (uPA) Biomarker Activity (AID 2283038).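 As to outcome: uPA protein level quantified by ELISA in cell cultures; uPA read one day after compound addition.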 To be noted: primary human bronchial epithelial cells; actives raise or lower the signal. The procedure, abridged: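 Using confluent primary human lung bronchial epithelial cultures, we dosed chemicals, waited 24 h, then ran a uPA ELISA, fitting bidirectionally against DMSO.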

Read-out in assay [9]: Urokinase-type plasminogen activator receptor (uPAR), PLAUR (gene 5329)
Kind of assay: BSK_BE3C_uPAR: BioMAP Diversity Plus: BE3C Assay for Urokinase-type plasminogen activator receptor (uPAR) Biomarker Activity (AID 2283039).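 As to outcome: uPAR protein level measured by ELISA on the cells; cells exposed to compound for one day before measurement.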 To be noted: primary human bronchial epithelial cells; actives raise or lower the signal. In outline:
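Steps: dose human primary bronchial epithelial cells, incubate 24 h, measure uPAR by ELISA, then fit gain- or loss-of-signal response bidirectionally relative to DMSO.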

Read-out in assay [10]: Interleukin-6 (IL6), IL6 (gene 3569)
Kind of assay: BSK_CASM3C_IL6: BioMAP Diversity Plus: CASM3C Assay for Interleukin-6 (IL6) Biomarker Activity for (AID 2283040). To be noted: primary human coronary artery smooth muscle cells; actives raise or lower the signal.

Read-out in assay [11]: Tissue plasminogen activator (tPA), PLAT (gene 5327)
The assay can be described thus: BSK_BE3C_tPA: BioMAP Diversity Plus: BE3C Assay for Tissue plasminogen activator (tPA) Biomarker Activity (AID 2283041).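 As to outcome: tPA level quantified by ELISA one day after compound addition.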 To be noted: primary human bronchial epithelial cells; actives raise or lower the signal. The procedure, abridged:
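Gain- or loss-of-signal in tPA, measured by ELISA, derived by bidirectional fitting against DMSO. Cells: human primary bronchial epithelial; read at 24 h after chemical dosing.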

Read-out in assay [12]: Interleukin-8 (IL8), CXCL8 (gene 3576)
The assay can be described thus: BSK_CASM3C_IL8: BioMAP Diversity Plus: CASM3C Assay for Interleukin-8 (IL8) Biomarker Activity (AID 2283042).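 Also: IL-8 protein level quantified by ELISA.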 To be noted: primary human coronary artery smooth muscle cells; actives raise or lower the signal.

Read-out in assay [13]: Human Leukocyte Antigen - DR isotype (HLADR), HLA-DRA (gene 3122)
Kind of assay: BSK_CASM3C_HLADR: BioMAP Diversity Plus: CASM3C Assay for Human Leukocyte Antigen - DR isotype (HLADR) Biomarker Activity (AID 2283043).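 Also: cell-surface HLA-DR protein level quantified by ELISA.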 To be noted: primary human coronary artery smooth muscle cells; actives raise or lower the signal.

Read-out in assay [14]: Macrophage colony-stimulating factor (MCSF), CSF1 (gene 1435)
The assay can be described thus: BSK_CASM3C_MCSF: BioMAP Diversity Plus: CASM3C Assay for Macrophage colony-stimulating factor (MCSF) Biomarker Activity (AID 2283044).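 Also: M-CSF protein amount quantified by ELISA after 24 h exposure.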 The note with it: primary human coronary artery smooth muscle cells; actives raise or lower the signal.

Read-out in assay [15]: Low-density lipoprotein receptor (LDLR), LDLR (gene 3949)
The assay can be described thus: BSK_CASM3C_LDLR: BioMAP Diversity Plus: CASM3C Assay for Low-density lipoprotein receptor (LDLR) Biomarker Activity (AID 2283045).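 Also: LDLR protein level on the cell surface quantified by ELISA.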 The note with it: primary human coronary artery smooth muscle cells; actives raise or lower the signal.

Read-out in assay [16]: Monocyte Chemoattractant Protein-1 (MCP1), CCL2 (gene 6347)
Kind of assay: BSK_CASM3C_MCP1: BioMAP Diversity Plus: CASM3C Assay for Monocyte Chemoattractant Protein-1 (MCP1) Biomarker Activity (AID 2283046).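 Also: MCP-1 level quantified by ELISA 24 h after dosing.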 The note with it: primary human coronary artery smooth muscle cells; actives raise or lower the signal.

Assay [17] can be described thus: BSK_CASM3C_Proliferation: Cell Proliferation Assessment in the BioMAP Diversity Plus: CASM3C Assay (AID 2283047).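 Also: sulforhodamine B total protein stain as relative cell number at 560 nm; sub-confluent cells exposed 48 h before staining; fitted both ways against DMSO so gain or loss of cell number.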 To be noted: primary human coronary artery smooth muscle cells.
Read-out in assay [18]: Monokine induced gamma interferon (MIG), CXCL9 (gene 4283)
The assay can be described thus: BSK_CASM3C_MIG: BioMAP Diversity Plus: CASM3C Assay for Monokine induced gamma interferon (MIG) Biomarker Activity (AID 2283048).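 Also: MIG protein level measured by ELISA.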 To be noted: primary human coronary artery smooth muscle cells; actives raise or lower the signal.

Read-out in assay [19]: serum amyloid A (SAA), SAA1 (gene 6288)
The assay can be described thus: BSK_CASM3C_SAA: BioMAP Diversity Plus: CASM3C Assay for serum amyloid A (SAA) Biomarker Activity (AID 2283049).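 Also: SAA protein level quantified by ELISA.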 The note with it: primary human coronary artery smooth muscle cells; actives raise or lower the signal.

Assay [20] in a line: BSK_CASM3C_SRB: Viability Assessment in the BioMAP Diversity Plus: CASM3C Assay (AID 2283050).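 Also: total protein by SRB staining as cytotoxicity measure in parallel cultures.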 To be noted: primary human coronary artery smooth muscle cells.

Usually AC50 stands for the concentration at which the activity in the assay is half-maximal.

Regarding `C1CC2OC2CC1C1CO1` (configuration not stated), the result in assay [1], in [2], in [3], in assay [4], in assay [5] and in assay [6] was inactive. Besides, the outcome in assay [7], in assay [8], in assay [9], in [10], in [11] and in assay [12] was inactive. Further, the result in assay [13], in assay [14], in [15], in assay [16], in [17] and in assay [18] was inactive. Besides, the outcome in assay [19] and in assay [20] was inactive.

Take `Cc1ccccc1[N+](=O)[O-]`: the result in assay [1], in [2], in [3], in assay [4], in assay [5] and in [6] was inactive. Moreover, the result in assay [7], in assay [8], in assay [9], in assay [10], in [11] and in assay [12] was inactive. Moreover, the outcome in assay [13], in assay [14], in [15], in assay [16], in assay [17] and in assay [18] was inactive. For the same compound, the result in assay [19] and in [20] was inactive.

With `O=C(O)C(F)(F)C(F)(F)C(F)(F)C(F)(F)C(F)(F)C(F)(F)C(F)(F)C(F)(F)C(F)(F)F`, the half-maximal activity concentration (AC50) in [1] is 43.2 µM (active) and 55.4 µM (active); in assay [2], 11.1 µM (active) and 9.13 µM (active) and 11.4 µM (active); in assay [3] it was 33.8 µM (active) and 46.9 µM (active) and 46 µM (active); in [4], 9.39 µM (active) and 8.59 µM (active) and 8.35 µM (active); in assay [5], 28.6 µM (active) and 26.9 µM (active) and 12.7 µM (active); in assay [6] it was 10 µM (active). Besides, the AC50 in [7] is 14.2 µM (active) and 14.4 µM (active) and 12.8 µM (active); in assay [8], 16.1 µM (active) and 7.94 µM (active); in assay [9], 30.8 µM (active) and 16.4 µM (active) and 14.7 µM (active); in assay [11], 14.9 µM (active) and 14.1 µM (active) and 14.5 µM (active). Besides, the outcome in assay [1], in assay [8], in assay [10], in [12], in [13] and in assay [14] was inactive. Besides, the result in assay [15], in assay [16], in [17], in assay [18], in assay [19] and in assay [20] was inactive.

In the case of `CCNc1nc(NC(C)C)nc(SC)n1`, the result in assay [1], in assay [2], in [3], in [4], in assay [5] and in assay [6] was inactive. Besides, the outcome in [7], in assay [8], in [9], in assay [10], in assay [11] and in assay [12] was inactive. The result in assay [13], in assay [14], in assay [15], in assay [16], in assay [17] and in assay [18] was inactive. For the same compound, the outcome in [19] and in assay [20] was inactive.

With `CCOP(=S)(OCC)SCSC(C)(C)C`, the outcome in [1], in assay [2], in assay [3], in assay [4], in [5] and in assay [6] was inactive. Besides, the result in assay [7], in assay [8], in [9], in assay [10], in [11] and in [12] was inactive. The result in [13], in [15], in assay [16], in assay [17], in assay [18] and in assay [19] was inactive. In addition, the outcome in assay [20] was inactive. Besides, the AC50 in [14] was 2.51 µM (active).

Regarding `Cc1cc2c3c(c1)C(c1ccccc1)=N[C@@H](NC(=O)c1ccncc1)C(=O)N3CC2`, the result in [1], in assay [2], in assay [3], in [4], in assay [5] and in [6] was inactive. Also, the outcome in assay [7], in [8], in assay [9], in assay [10], in assay [11] and in assay [12] was inactive. For the same compound, the outcome in [13], in assay [14], in assay [15], in assay [16], in [17] and in assay [18] was inactive. Further, the outcome in [19] and in assay [20] was inactive.
